The results in this text go back to PubChem BioAssay AID602144 (Vanderbilt Specialized Chemistry Center, 2011).

Values without a mark were called inactive. Rule as the data show it: active = remaining activity below about 50%; inactive = the rest.

The target of this experiment is Phospholipase D1 (Homo sapiens) (UniProt Q13393). Briefly: cellular phospholipase D1 activity inhibition – Calu-1 cells, single concentration (AID 602144).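 Also: tested at 200 nM.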 As to conditions: cellular PLD1 activity, stronger effect = lower value.
Chain of Phospholipase D1 (Homo sapiens) (Q13393 whole entry, looked up): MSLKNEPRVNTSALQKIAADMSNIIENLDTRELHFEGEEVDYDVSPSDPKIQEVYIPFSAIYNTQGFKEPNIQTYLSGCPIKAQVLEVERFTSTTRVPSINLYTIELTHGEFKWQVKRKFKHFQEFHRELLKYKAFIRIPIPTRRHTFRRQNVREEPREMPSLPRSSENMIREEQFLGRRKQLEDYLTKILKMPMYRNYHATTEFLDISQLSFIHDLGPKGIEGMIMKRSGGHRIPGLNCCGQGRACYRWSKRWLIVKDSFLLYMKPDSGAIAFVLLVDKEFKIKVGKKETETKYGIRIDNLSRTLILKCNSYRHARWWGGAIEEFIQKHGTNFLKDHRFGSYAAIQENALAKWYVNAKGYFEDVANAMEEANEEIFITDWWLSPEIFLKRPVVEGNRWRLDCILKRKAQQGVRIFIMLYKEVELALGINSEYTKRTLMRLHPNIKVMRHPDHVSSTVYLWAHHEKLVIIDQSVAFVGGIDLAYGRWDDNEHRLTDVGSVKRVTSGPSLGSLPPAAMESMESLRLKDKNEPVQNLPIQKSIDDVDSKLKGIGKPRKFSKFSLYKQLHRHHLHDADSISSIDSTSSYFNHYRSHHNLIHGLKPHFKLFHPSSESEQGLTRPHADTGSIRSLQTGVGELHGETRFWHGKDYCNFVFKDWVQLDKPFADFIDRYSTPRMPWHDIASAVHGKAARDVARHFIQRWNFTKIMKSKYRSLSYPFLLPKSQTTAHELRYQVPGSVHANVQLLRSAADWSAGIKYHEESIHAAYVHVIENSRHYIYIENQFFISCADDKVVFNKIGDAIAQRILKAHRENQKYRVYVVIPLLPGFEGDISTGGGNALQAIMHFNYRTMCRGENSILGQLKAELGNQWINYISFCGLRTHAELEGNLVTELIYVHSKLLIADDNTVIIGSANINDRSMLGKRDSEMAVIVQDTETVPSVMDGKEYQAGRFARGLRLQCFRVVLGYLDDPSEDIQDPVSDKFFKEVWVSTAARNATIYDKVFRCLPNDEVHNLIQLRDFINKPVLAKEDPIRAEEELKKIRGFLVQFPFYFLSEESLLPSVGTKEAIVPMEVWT
Chain of Phospholipase D1 (Homo sapiens) (Q13393 whole entry, looked up): as above
In the case of `C[C@@H](CN1CCC2(CC1)CN(S(C)(=O)=O)c1ccccc12)NC(=O)c1ccc2ccccc2c1`, the remaining activity was 119%.
In the case of `C[C@@H](CN1CCC2(C=Cc3ccccc32)CC1)NC(=O)[C@H]1C[C@@H]1c1ccccc1`, the remaining activity was 126%.
As to `Cc1cc(C)c(S(=O)(=O)NCCN2CCC(n3c(=O)[nH]c4ccccc43)CC2)c(C)c1`, the remaining activity was 133%.

One may read the remaining activity as the signal under treatment as a percentage of the control signal.
